Measurements from PubChem BioAssay AID1734 (Vanderbilt High Throughput Screening Facility, 2009).
Activity calls are given as the source filed them. How the calls were made is not given here.

How the values were obtained:
[1] = KCC2 and NKCC1 inhibition by rubidium flux, cell-based, NKCC1 counter-screen (AID 1734); conditions: KCC2-expressing cells, NKCC1 counter-screen
[2] = biological target: Solute carrier family 12 member 5 (Homo sapiens) (UniProt Q9H2X9); assay: as above; conditions: KCC2-expressing cells
Solute carrier family 12 member 5 (Homo sapiens), sequence (Q9H2X9 whole entry, looked up): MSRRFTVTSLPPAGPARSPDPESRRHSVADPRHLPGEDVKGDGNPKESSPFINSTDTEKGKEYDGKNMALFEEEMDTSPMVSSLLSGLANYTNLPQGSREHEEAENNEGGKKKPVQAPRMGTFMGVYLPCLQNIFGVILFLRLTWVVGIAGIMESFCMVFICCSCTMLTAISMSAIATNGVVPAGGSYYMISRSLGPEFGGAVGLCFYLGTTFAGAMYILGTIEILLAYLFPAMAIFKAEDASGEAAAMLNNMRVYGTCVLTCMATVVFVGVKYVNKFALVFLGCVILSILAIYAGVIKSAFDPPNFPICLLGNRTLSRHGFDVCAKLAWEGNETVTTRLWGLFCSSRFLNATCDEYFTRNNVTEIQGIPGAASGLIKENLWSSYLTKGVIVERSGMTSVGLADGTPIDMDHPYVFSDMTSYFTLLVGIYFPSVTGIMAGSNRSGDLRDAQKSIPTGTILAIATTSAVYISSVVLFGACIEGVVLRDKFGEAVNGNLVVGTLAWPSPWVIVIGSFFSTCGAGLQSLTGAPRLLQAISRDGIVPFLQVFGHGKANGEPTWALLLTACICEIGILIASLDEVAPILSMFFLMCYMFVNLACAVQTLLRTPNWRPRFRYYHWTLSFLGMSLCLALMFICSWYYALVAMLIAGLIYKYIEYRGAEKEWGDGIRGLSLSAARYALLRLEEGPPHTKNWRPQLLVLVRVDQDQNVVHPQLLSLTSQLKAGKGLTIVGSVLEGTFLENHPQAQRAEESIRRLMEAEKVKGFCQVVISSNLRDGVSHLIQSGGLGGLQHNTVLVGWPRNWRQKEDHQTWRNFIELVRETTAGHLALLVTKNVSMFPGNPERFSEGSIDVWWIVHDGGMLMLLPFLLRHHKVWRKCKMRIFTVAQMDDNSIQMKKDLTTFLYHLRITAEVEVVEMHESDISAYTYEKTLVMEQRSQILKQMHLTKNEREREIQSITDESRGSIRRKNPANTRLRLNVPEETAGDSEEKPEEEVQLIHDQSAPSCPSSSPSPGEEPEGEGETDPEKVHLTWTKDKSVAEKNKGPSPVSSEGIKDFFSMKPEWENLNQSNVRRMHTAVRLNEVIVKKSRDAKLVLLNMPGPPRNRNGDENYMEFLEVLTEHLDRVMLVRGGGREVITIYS

Compound | inhibition ([1]; at 5 µM) | inhibition ([1]; at 50 µM) | outcome [2]
O=C(Cn1cnc2c(nnn2Cc2ccccc2)c1=O)N1CCCc2ccccc21 | 23.4% | 33.2% | 
CCOc1ccc(Nc2n[nH]c(=S)s2)cc1 | 44.9% | 67.4% | inactive
O=S(=O)(NCc1ccccc1)c1ccc(Cl)c(S(=O)(=O)NCc2ccccc2)c1 | 13.5% | 30.5% | 
Cc1csc(NC(=O)CSc2ccc(-c3ccccc3)nn2)n1 | 12.9% | 19.7% | 
O=C(Nc1ccc(S(=O)(=O)NCc2ccccc2)cc1)c1ccccc1[N+](=O)[O-] | 24.2% | 31.2% | 
O=C(O)CCn1c(SCc2cccc3ccccc23)nc2ccccc21 | 57.5% | 80.5% | 
O=C(CN1C(=O)NC2(CCCC2)C1=O)Nc1nc(-c2ccc(F)cc2)cs1 | 39.2% | 43.6% | 
O=C(OCC(=O)N1CCN(C(=O)c2ccco2)CC1)c1sc2ccccc2c1Cl | 33.3% | 55.4% | 
O=C(NCC1CCCN(C(=O)c2cccnc2)C1)c1ccc(-c2ccccc2)cc1 (configuration not stated) | 31.2% | 40.3% | inactive
Cc1ccc(Nc2nnc(SCC(=O)c3cc4ccccc4o3)s2)cc1C | 46.3% | 53.4% | 
